{"source": "PubChem BioAssay AID651958", "about": "(The Scripps Research Institute Molecular Screening Center, 2012)", "note": "Where “and” joins values, the source holds several entries; their conditions need not be identical. Equal values may be shown once. Out of some 370,000 compounds screened, about 2,000 (0.54%) were called active. The sample holds actives, similar compounds and a random draw of the others, so the mix is not that of the screen. Unmarked numbers belong to inactive results. Cut-off read from the data, not from the text of the source: active = inhibition above about 30%; inactive = the rest.", "data": [{"system": "Crimean-Congo hemorrhagic fever virus L polyprotein viral ovarian tumor (vOTU) protease domain", "assay": "CCHFV vOTU protease inhibitors, primary screen, biochemical, Pep-AMC substrate, fluorescence (AID 651958); note: 0% = vehicle wells with enzyme and 100% = no enzyme wells", "conditions": "at 11.5 µM, stronger effect = higher value", "values": [{"smiles": "CCC1(C)Cc2c(sc3nnn(CC(=O)Nc4ccc(Cl)cc4)c(=O)c23)CO1", "note": "(stereo not given)", "inhibition": "-1.67%"}, {"smiles": "CC(C)c1ccc(NC(=O)COC(=O)c2ccc(CN3CCCC3=O)cc2)cc1", "inhibition": "3.69%"}, {"smiles": "Oc1c(C=Nc2cccc3nsnc23)ccc2ccccc12", "inhibition": "86% (active)"}, {"smiles": "CCCc1ccc(-c2c(C)sc(NC(=O)c3ccnn3C)c2C#N)cc1", "inhibition": "13%"}, {"smiles": "COc1ccc(C(=O)OCC(=O)c2ccc(Cl)s2)c(OC)c1OC", "inhibition": "7.84%"}, {"smiles": "O=C1Cc2ccccc2Sc2ccc(Cl)cc21", "inhibition": "7.8%"}, {"smiles": "COc1ccc(C(=O)COC(=O)c2ccc([N+](=O)[O-])s2)cc1OC", "inhibition": "34.1% (active)"}, {"smiles": "Cc1ccccc1CSc1nnc(-c2ccccc2)c(=O)[nH]1", "inhibition": "-2.29%"}, {"smiles": "O=S(=O)(c1ccc(Sc2nnc3ccccn23)nc1)N1CCOCC1", "inhibition": "-14.3%"}, {"smiles": "CC(=O)NC(C(=O)NCC(N)=O)C(C)C", "note": "(stereo not given)", "inhibition": "3.21%"}, {"smiles": "CC(C(=O)N=Nc1c(O)n(C)c2ccc(Br)cc12)n1cnc2ccccc2c1=O", "note": "(stereo not given)", "inhibition": "-4.46%"}, {"smiles": "Clc1ccc(C(Cn2ccnc2)OCc2ccsc2Cl)c(Cl)c1", "note": "(stereo not given)", "inhibition": "9.88%"}, {"smiles": "COCCn1nnnc1C(c1cc2ccc(OC)cc2[nH]c1=O)N1CCc2ccccc2C1", "note": "(stereo not given)", "inhibition": "103% (active)"}, {"smiles": "CCCSc1nc(NCc2ccco2)c2c3c(sc2n1)COC(C)(CC)C3", "note": "(stereo not given)", "inhibition": "30.9% (active)"}, {"smiles": "CCN(CC)C(=O)C1=C(C)N(Cc2ccc(C(C)(C)C)cc2)C(=O)C(CC(=O)NCc2cccc3ccccc23)C1", "note": "(stereo not given)", "inhibition": "31.8% (active)"}, {"smiles": "COc1ccccc1C1CC(=O)n2c(nc(-c3ccccc3)c2-c2ccccc2)S1", "note": "(stereo not given)", "inhibition": "-11.5%"}, {"smiles": "COc1ccc(C(C(=O)NC(C)(C)C)N(C(=O)Cn2nnc3ccccc32)c2ccc(C(C)=O)cc2)cc1O", "note": "(stereo not given)", "inhibition": "21.7%"}, {"smiles": "O=C(Nc1cccc2c1CCCC2)C1CCN(C(=O)NC2CCCCC2)CC1", "inhibition": "-8.92%"}, {"smiles": "Cc1noc(C)c1C(=O)OCC(=O)N1CCN(S(=O)(=O)c2ccc3ccccc3c2)CC1", "inhibition": "4.27%"}, {"smiles": "CCOC(=O)[C@]12CCC=C1N(Cc1ccco1)C(=O)[C@H](CC(=O)NCc1cccc(C(F)(F)F)c1)C2", "inhibition": "15.5%"}, {"smiles": "CCOc1ccccc1NC(=O)c1cc(S(=O)(=O)N2CCC3(CC2)OCCO3)ccc1F", "inhibition": "-13.4%"}, {"smiles": "O=C(NC1CCN(C(=S)NCc2ccco2)CC1)c1ccc(F)cc1", "inhibition": "13.2%"}, {"smiles": "COc1ccc(/C=C2\\N=C3CCCN3C2=O)cc1", "inhibition": "5.48%"}, {"smiles": "Cc1ccnc(NS(=O)(=O)c2ccc(NC(=O)c3ccc(S(=O)(=O)N(C)C)cc3)cc2)n1", "inhibition": "-12.8%"}, {"smiles": "CCn1nnnc1SCC(=O)Nc1ccc(N(C)C)cc1", "inhibition": "30.6% (active)"}, {"smiles": "CCOC(=O)NN1C(=O)c2ccccc2NC1c1ccccc1O", "note": "(stereo not given)", "inhibition": "-25.4%"}, {"smiles": "COc1ccc(C(C#N)N2N=C(C)CC2(C)C)cc1", "note": "(stereo not given)", "inhibition": "4.09%"}, {"smiles": "O=S(=O)(Cc1noc(-c2ccc(OC(F)(F)F)cc2)n1)c1ccc(F)cc1", "inhibition": "2.35%"}, {"smiles": "Cc1ccc(NC(=O)CN(C)Cc2ccc(F)cc2)c([N+](=O)[O-])c1", "inhibition": "-3.76%"}, {"smiles": "CCN1CCN(CC(=O)c2cc(OC)c(OC)c(OC)c2)CC1", "inhibition": "-2.49%"}, {"smiles": "O=C(NCCc1c[nH]c2ccc(Cl)cc12)c1ccc([N+](=O)[O-])cc1", "inhibition": "-0.42%"}, {"smiles": "Cc1cc(OCCN2CCCC2)cc(C(C)C)c1", "inhibition": "-8.52%"}, {"smiles": "O=C(C(=O)N1CCC(CNS(=O)(=O)Cc2ccccc2)CC1)c1cc2ccccc2o1", "inhibition": "-0.44%"}, {"smiles": "CCOC(=O)C1=C(C)c2ccccc2OC1C(=O)OCC", "note": "(stereo not given)", "inhibition": "16.2%"}, {"smiles": "Cc1ccc(NS(=O)(=O)c2ccc3c(c2)n(C)c(=O)c(=O)n3C)c(C)c1", "inhibition": "9.52%"}, {"smiles": "CCc1ccc(OCC(=O)NCC(c2ccc(Cl)cc2)N2CCCCC2)cc1", "note": "(stereo not given)", "inhibition": "31% (active)"}, {"smiles": "Oc1c(CN2CCN(c3ccc(F)cc3)CC2)cc(Cl)c2cccnc12", "inhibition": "31.6% (active)"}, {"smiles": "Cc1nnc(NC(=O)Cn2c(=O)sc3ccccc32)s1", "inhibition": "-3.29%"}, {"smiles": "CCc1ccc2c(c1)NC(=O)C2(C)Cc1ccc(OC(F)(F)F)cc1", "note": "(stereo not given)", "inhibition": "31.4% (active)"}, {"smiles": "Cc1cccc(OCC(=O)Nc2ccc(C(=O)O)cc2NC(=O)COc2cccc(C)c2)c1", "inhibition": "16.7%"}, {"smiles": "COc1ccc2c(c1)[C@H]1[C@H](CO2)[C@H](c2ccccc2)[C@]2(C)C(=O)Nc3cc(F)c(F)cc3C(=O)N12", "inhibition": "0.66%"}, {"smiles": "COc1cc(Cl)c(C)cc1NC(=O)[C@@H]1CCCN1C(=O)c1cccs1", "inhibition": "-1.68%"}, {"smiles": "CC(=O)N=c1ncn(CC(COC(C)=O)OC(C)=O)c2nc[nH]c12", "note": "(stereo not given)", "inhibition": "6.99%"}, {"smiles": "O=C1[C@@H](c2ccccc2)[C@@H](c2ccccc2)N1c1ccccc1", "inhibition": "-7.47%"}, {"smiles": "CCC(C)(C(=O)NC1CCCC1)N(C(=O)CNC(C)=O)c1ccc(C)cc1", "note": "(stereo not given)", "inhibition": "7.89%"}, {"smiles": "O=C(O)CCN1C(=O)CC2(CCCCC2)C1=O", "inhibition": "2.77%"}, {"smiles": "COc1ccccc1CNS(=O)(=O)c1cc2c3c(c1)CCC(=O)N3CCC2", "inhibition": "31.9% (active)"}, {"smiles": "O=C1Nc2ccc([N+](=O)[O-])cc2C1=Nc1cccc(CO)c1", "inhibition": "58.7% (active)"}, {"smiles": "Cc1cccc(C)c1NC1=NC(=S)N(c2ccc(N(C)C)cc2)C1(C)C", "inhibition": "27.5%"}, {"smiles": "CC(Sc1nncn1C)C(=O)Nc1ccccc1-c1ccccc1", "note": "(stereo not given)", "inhibition": "3.71%"}, {"smiles": "COc1ccc(N2CCN(C3CCCCC3NS(=O)(=O)c3ccccc3)CC2)cc1", "note": "(stereo not given)", "inhibition": "19.5%"}, {"smiles": "C[C@]12C=CC(=O)C=C1CC[C@@H]1[C@@H]2C(=O)C[C@@]2(C)[C@H]1CC[C@]2(O)C(=O)CO", "inhibition": "0.7% and 3.02%"}, {"smiles": "O=C(Nc1ccc(F)cc1)C(=O)c1cn(CC(=O)N2CCOCC2)c2ccccc12", "inhibition": "-0.24%"}, {"smiles": "O=C(Nc1cc(S(=O)(=O)Nc2ccc(Cl)cc2)ccc1O)c1ccc(F)cc1F", "inhibition": "1.4%"}, {"smiles": "O=C(COc1ccc(Cl)cc1)N1CCN(S(=O)(=O)c2ccc(Cl)cc2)CC1", "inhibition": "9.84%"}]}]}
